From PubChem BioAssay (NCATS) come the findings set out here.

Results filed as inconclusive are left out. Active and inactive are the calls of the source. Unless noted, calls come from the whole dose curve; as a rule, active = well fitted curve in the direction sought with a large enough effect; inconclusive = small, poorly fitted or top-dose-only effect, or another doubt; inactive = no such curve, though single readings can be large; an effect the other way counts as inactive or inconclusive.

The target in experiment [1] is Calcium and integrin-binding protein 1 (Homo sapiens) (UniProt Q99828). As to the kind of experiment: Primary qHTS for Identification of Calcium Integrin Binding Protein 1 (CIB1) Competitor (AID 1508620).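 Note: GST tagged CIB1 binding a fluorescein labelled alphaIIb integrin peptide tracer; top concentration of the series differs between compounds; % is set by controls: 0 for no effect and ±100 for the full control effect.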 In a few lines:
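Fluorescence polarization competition: CIB1-GST (1 uM final) preincubated with compound 15 min at room temperature, then FITC-labeled alphaIIb peptide (100 nM final) added for another 15 min. Polarization read at Ex 480/Em 540.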
For orientation: In qHTS, concentration-response curves come from the screen itself.

Experiment [2] has as its target Cytochrome P450 2D6 (Homo sapiens) (UniProt P10635). Kind of experiment: Cytochrome P450 family 2 subfamily D member 6 (CYP2D6) small molecule antagonists: luciferase biochemical (cell-free) qHTS assay (AID 1645840; active = well fitted curve in the direction sought with a large enough effect in the repeat runs; an effect the other way counts as inactive or inconclusive; note: nearly all actives have a fitted effect of over 55% in size; note: potency is the fitted concentration of half-maximal effect; for activity change, negative = inhibition: % is set by controls: 0 for no effect and ±100 for the full control effect). In a few lines: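 P450-Glo luminescent screen: recombinant CYP2D6 enzyme–proluciferin substrate mix preincubated with compound 10 min at room temperature, then NADPH regeneration added for 1 h at room temperature. Detection reagent added for 20 min; luciferin light read as relative luminescence units.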

Experiment [3] deals with Cytochrome P450 2C9 (Homo sapiens) (UniProt P11712). As to the kind of experiment: Cytochrome P450 family 2 subfamily C member 9 (CYP2C9) small molecule antagonists: luciferase biochemical (cell-free) qHTS assay (AID 1645842; active = well fitted curve in the direction sought with a large enough effect in the repeat runs; an effect the other way counts as inactive or inconclusive; note: nearly all actives have a fitted effect of over 55% in size; note: potency is the fitted concentration of half-maximal effect; for activity change, negative = inhibition: % is set by controls: 0 for no effect and ±100 for the full control effect). In outline: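 Luminescence, after 20 min with luciferin detection reagent, reflected CYP2C9 turnover during a 1 h NADPH-driven reaction at 37C. Enzyme-substrate mix contained 0.4% bovine serum albumin and was preincubated with compound 10 min at room temperature.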
Cytochrome P450 2C9 (Homo sapiens), sequence (P11712 whole entry, looked up): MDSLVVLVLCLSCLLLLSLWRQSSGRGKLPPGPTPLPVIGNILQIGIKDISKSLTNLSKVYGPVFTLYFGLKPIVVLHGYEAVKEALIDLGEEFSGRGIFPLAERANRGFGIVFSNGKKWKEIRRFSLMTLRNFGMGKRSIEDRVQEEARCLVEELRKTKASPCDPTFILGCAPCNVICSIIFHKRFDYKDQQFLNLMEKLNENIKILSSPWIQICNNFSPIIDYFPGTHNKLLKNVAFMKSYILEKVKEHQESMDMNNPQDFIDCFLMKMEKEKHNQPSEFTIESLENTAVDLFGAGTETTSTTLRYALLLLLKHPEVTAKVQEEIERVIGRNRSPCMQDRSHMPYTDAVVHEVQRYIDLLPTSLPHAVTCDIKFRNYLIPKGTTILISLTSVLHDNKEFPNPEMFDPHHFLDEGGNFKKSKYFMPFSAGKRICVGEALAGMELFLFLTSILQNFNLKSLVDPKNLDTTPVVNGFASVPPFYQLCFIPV

The nature of experiment [4]: Primary qHTS for inhibitors of nuclear receptor binding SET domain protein 2 (NSD2) in an isogenic RCH-ACV NSD2 p.E1099K mutant (9B) (AID 1645876). Note: nearly all actives have a fitted effect of over 70% in size.
Experiment [5] is described as follows: Primary qHTS for inhibitors of nuclear receptor binding SET domain protein 2 (NSD2) in an RCH-ACV wild type WT cells (2C) (AID 1645877). Note: nearly all actives have a fitted effect of over 70% in size. Note: potency is the fitted concentration of half-maximal effect.
Experiment [6] in a line: NCATS anti-infectives library activity on HEK293 viability as a counter-qHTS vs the C. elegans viability qHTS (AID 1745854).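 Note: HEK293 cells exposed to compounds for 24 hr before the viability read; % is set by controls: 0 for no effect and ±100 for the full control effect.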 In outline:
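HEK293 cells (1,500/well) exposed 24 hr at 37C to 1:5 titrations, up to 41.7 uM final; counter-screen to a C. elegans viability qHTS. Viability by CellTiter-Glo luminescence after 10 min at room temperature; digitonin as control.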

Experiment [7] addresses Catechol O-methyltransferase (Homo sapiens) (UniProt P21964). Kind of experiment: Confirmatory Screen for Target Class Profiling of Small Molecule Inhibitors of Methyltransferases (AID 1745852; calls by dose curve; note: potency is the fitted concentration of half-maximal effect). Particulars: MTase-Glo luminescence, SAH detection, recombinant enzyme; measured here: COMT max response; stronger effect = lower value.
For experiment [8], the target named is Guanidinoacetate N-methyltransferase (Homo sapiens) (UniProt Q14353). Described as above. Particulars: MTase-Glo luminescence, SAH detection, recombinant enzyme; activity change, negative = inhibition: at 57.3 µM (top of the series) unless noted.
The target of experiment [9] is Nicotinamide N-methyltransferase (Homo sapiens) (UniProt P40261). The description is as above. Particulars: MTase-Glo luminescence, SAH detection, recombinant enzyme; measured here: NNMT max response; stronger effect = lower value.
Nicotinamide N-methyltransferase (Homo sapiens), sequence (P40261 whole entry, looked up): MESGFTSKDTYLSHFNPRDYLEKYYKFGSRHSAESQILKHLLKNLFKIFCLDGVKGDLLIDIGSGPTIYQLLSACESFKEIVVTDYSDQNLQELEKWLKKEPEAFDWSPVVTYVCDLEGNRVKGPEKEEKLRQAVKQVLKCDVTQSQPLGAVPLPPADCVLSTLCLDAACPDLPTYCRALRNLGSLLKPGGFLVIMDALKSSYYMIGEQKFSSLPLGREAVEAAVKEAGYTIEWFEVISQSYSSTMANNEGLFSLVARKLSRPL
Experiment [10] has as its target Phenylethanolamine N-methyltransferase (Homo sapiens) (UniProt P11086). The experiment is described as above. The conditions noted are these: MTase-Glo luminescence, SAH detection, recombinant enzyme; measured here: PNMT max response; stronger effect = lower value.

Cytochrome P450 2D6 (Homo sapiens), sequence (P10635 whole entry, looked up): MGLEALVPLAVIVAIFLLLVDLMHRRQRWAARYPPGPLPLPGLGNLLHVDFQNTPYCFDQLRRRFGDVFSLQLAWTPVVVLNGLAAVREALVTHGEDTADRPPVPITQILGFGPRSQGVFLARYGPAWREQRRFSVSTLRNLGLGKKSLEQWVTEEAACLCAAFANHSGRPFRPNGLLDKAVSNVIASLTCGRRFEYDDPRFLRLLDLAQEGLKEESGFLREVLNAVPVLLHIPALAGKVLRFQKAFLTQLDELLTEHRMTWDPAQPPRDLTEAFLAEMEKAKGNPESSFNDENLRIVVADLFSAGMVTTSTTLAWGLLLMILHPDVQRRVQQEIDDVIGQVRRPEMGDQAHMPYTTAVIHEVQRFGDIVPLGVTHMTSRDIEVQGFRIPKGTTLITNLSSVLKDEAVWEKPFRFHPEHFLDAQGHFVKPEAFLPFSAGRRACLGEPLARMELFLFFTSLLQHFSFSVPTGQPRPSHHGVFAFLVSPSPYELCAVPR
Calcium and integrin-binding protein 1 (Homo sapiens), sequence (Q99828 whole entry, looked up): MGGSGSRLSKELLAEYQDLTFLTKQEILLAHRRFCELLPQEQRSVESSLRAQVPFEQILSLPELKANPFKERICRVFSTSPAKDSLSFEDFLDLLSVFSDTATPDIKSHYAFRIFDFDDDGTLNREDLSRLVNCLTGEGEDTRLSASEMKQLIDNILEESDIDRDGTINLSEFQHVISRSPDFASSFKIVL
Catechol O-methyltransferase (Homo sapiens), sequence (P21964 whole entry, looked up): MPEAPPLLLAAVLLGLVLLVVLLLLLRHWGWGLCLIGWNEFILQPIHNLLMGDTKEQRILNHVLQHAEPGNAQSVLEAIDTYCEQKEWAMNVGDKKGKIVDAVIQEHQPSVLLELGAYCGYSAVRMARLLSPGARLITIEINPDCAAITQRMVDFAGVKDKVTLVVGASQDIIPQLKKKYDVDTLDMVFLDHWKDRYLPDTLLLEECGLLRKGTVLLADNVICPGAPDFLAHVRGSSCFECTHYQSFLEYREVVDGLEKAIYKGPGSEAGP
Phenylethanolamine N-methyltransferase (Homo sapiens), sequence (P11086 whole entry, looked up): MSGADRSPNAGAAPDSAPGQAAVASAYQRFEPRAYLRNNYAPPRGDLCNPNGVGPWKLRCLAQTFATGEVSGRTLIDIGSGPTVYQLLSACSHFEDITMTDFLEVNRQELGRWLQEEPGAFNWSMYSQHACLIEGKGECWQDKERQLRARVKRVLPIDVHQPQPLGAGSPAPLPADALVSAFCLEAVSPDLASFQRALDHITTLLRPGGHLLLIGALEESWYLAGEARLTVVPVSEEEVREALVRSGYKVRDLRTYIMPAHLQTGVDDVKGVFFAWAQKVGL

As for `CNc1nc(Nc2cn(C(C)(C)C#N)nc2C)ncc1C(F)(F)F`, the Potency entry in experiment [1], in experiment [2], in [4] and in experiment [5] was “inactive” throughout. For the same compound, in experiment [3], the Potency is 7.56 µM (active).
Regarding `Cc1oc(S(=O)(=O)N2CCCCC2)cc1NC(=O)Nc1ccccc1`, the Potency result in experiment [1], in experiment [4] and in [5] was “inactive” in each case. Also, the Potency was 12 µM (active) in [2] and 6.01 µM (active) in [3].
In the case of `Cc1[nH]c2ccccc2c1CC(=O)N[C@@H](Cc1ccccc1)C(=O)N(C)c1ccccc1`, the Potency result in experiment [1] and in experiment [5] was “inactive” throughout. Besides, the Potency in [2] is 16.9 µM (active); in [3], 9.52 µM (active).
For the compound `O=[N+]([O-])c1cc(Cl)ccc1S(=O)(=O)N1CCN(Cc2ccccc2)CC1`, the Potency entry in experiment [1], in experiment [3], in experiment [4] and in experiment [5] was “inactive” each time. Besides, the Potency in [2] is 0.756 µM (active).
Turning to `CCOC(=O)COc1ccc2c(c1)C[C@@H](NC[C@H](O)c1cccc(Cl)c1)CC2`, the Potency result in [1], in experiment [4] and in [5] was “inactive” each time. Moreover, the figures for the Potency in experiment [2] and in [3] were 0.756 µM (active) and 16.9 µM (active), respectively.
Take `O=C(O)c1cc(C(F)(F)F)ccc1N1CC[C@H](OCc2ccccn2)C1`: the Potency entry in experiment [1], in experiment [2], in [4] and in [5] was “inactive” in each case. In experiment [3], the Potency was 19 µM (active). Further, the outcome in [6] is “inactive”.
Regarding `O=C(O)CC1CCC(c2ccc(NC(=O)c3nnc(Nc4ccc(F)c(F)c4)o3)cc2)CC1` (stereo not drawn), the Potency result in experiment [1], in [2], in experiment [3], in [4] and in experiment [5] was “inactive” throughout.
On to `CC(C(=O)Nc1cc(C#N)ccc1CCCC(=O)O)c1ccc(F)c2ccccc12` (stereo not drawn), for which the Potency entry in experiment [1], in [2], in [4] and in experiment [5] was “inactive” each time. For the same compound, the Potency in experiment [3] is 0.536 µM (active).
`Nc1ncnc2c1ncn2[C@H]1O[C@@H](C(=O)N2CCN(CC(=O)Nc3cccc4c3CNC4=O)CC2)[C@H](O)[C@@H]1O`: the Potency entry in experiment [1], in experiment [2], in [3], in experiment [4] and in experiment [5] was “inactive” throughout. For the same compound, the figures for the activity in experiment [7], in experiment [9] and in experiment [10] were -12.8%, -14.5% and -35.1%, respectively. Further, the Potency in experiment [8] is 21.5 µM (active).
Consider `COC(=O)[C@H](Cc1cccc(C(=N)N)c1)[C@@H](C)NC(=O)c1ccc(-c2cc[n+]([O-])cc2)cc1`, for which the Potency result in experiment [1], in experiment [2], in [3], in [4] and in [5] was “inactive” in each case. Further, the activity in [7] is -6.84%; in experiment [9] it was 1.87%; in [10], -2.03%. The activity change, negative = inhibition in experiment [8] stood at 0%.
In the case of `CCCC(=O)Nc1cccc(NC(=O)c2ccccc2Br)c1`, the Potency result in [1], in experiment [2], in experiment [3], in [4] and in [5] was “inactive” throughout.
For the compound `CC1(C)[C@H]2C[C@H](C/C=C\CCCC(=O)O)[C@@H](NC(=O)c3csc4ccc(O)cc34)[C@@H]1C2`, the Potency entry in experiment [1], in experiment [2], in experiment [4] and in experiment [5] was “inactive” throughout. Besides, the Potency in experiment [3] was 1.34 µM (active).
Consider `Cc1ccc2nc(NC(=O)CSc3nc4c(c(=O)n3-c3ccc(F)cc3)SCC4)sc2c1`, for which the Potency entry in experiment [1], in [2], in [4] and in experiment [5] was “inactive” in each case. Moreover, the Potency in experiment [3] is 3.38 µM (active).
Take `COC(=O)[C@H](Cc1ccc([N+](=O)[O-])cc1)NC(=O)c1cccc2ccccc12`: the Potency entry in [1], in experiment [4] and in experiment [5] was “inactive” in each case. The values for the Potency in experiment [2] and in experiment [3] were 2.13 µM (active) and 3.79 µM (active), respectively.
Consider `CCCN(CCN1CCN(c2ccccc2OC)CC1)C1CCc2ncsc2C1` (stereo not drawn), for which the Potency entry in experiment [1], in experiment [3], in experiment [4] and in experiment [5] was “inactive” each time. Further, the Potency in experiment [2] is 1.9 µM (active).
Take `Cc1cn(C[C@H](N)C(=O)O)c(=O)n(Cc2ccsc2C(=O)O)c1=O`: the Potency entry in experiment [1], in experiment [2], in [3], in [4] and in [5] was “inactive” in each case.
As for `O=C(O)[C@H]1Cc2ccccc2CN1`, the activity change, negative = inhibition in experiment [1] was 5.95% [at 12.4 µM] (inactive); in [2], 4.56% [at 11.5 µM] (inactive); in experiment [3], 2.02% [at 11.5 µM] (inactive). Also, the outcome in experiment [4] and in [5] was “inactive [at 4.96 µM]” throughout.
As to `COc1cccc(OC)c1-c1nc(C(=O)N[C@@H](CC(C)C)C(=O)O)cn1-c1ccnc2cc(Cl)ccc12`, the Potency entry in experiment [1], in [2], in experiment [3], in experiment [4] and in experiment [5] was “inactive” each time.
With `c1cc(-c2cc(C3CCNCC3)[nH]n2)ccn1`, the Potency result in [1], in [3], in experiment [4] and in experiment [5] was “inactive” throughout. Also, in [2], the Potency is 15.1 µM (active).
Turning to `O=C(c1ccc(Cl)c([N+](=O)[O-])c1)N1CCN(c2ccccc2F)CC1`, the Potency result in experiment [1] and in experiment [2] was “inactive” throughout. Also, the Potency is 2.68 µM (active) in [3] and 16.3 µM (active) in experiment [5].
For `CCCC(C(=O)O)c1c(C)nc2ccc(Cl)cc2c1-c1ccccc1` (stereo not drawn), the Potency result in [1], in experiment [2], in experiment [4] and in experiment [5] was “inactive” throughout. In addition, in experiment [3], the Potency was 21.3 µM (active). In addition, the outcome in [6] was “inactive”.
On to `CN(C)c1ccc(C2O[C@@H](c3ccccc3)C[C@H](c3ccccc3)O2)cc1` (stereo partly drawn), for which the Potency result in experiment [1], in [2], in experiment [4] and in experiment [5] was “inactive” each time. Besides, the Potency in experiment [3] is 15.1 µM (active).
Turning to `CNC(=O)c1ccc2c(c1)CCO[C@H]2CCN1CCN(c2ccc(C(N)=O)cc2)CC1`, the Potency entry in experiment [1], in [2], in experiment [3], in experiment [4] and in [5] was “inactive” each time.
As for `c1ccc2c(Nc3nnc(-c4ccncc4)s3)cccc2c1`, the Potency entry in experiment [1], in [2], in [4] and in experiment [5] was “inactive” in each case. In experiment [3], the Potency was 6.01 µM (active).
